“And” between values parts separate entries of the source, which are not always exact repeats. Equal entries are not always repeated. Inconclusive results are not listed. Where a call stands in place of a potency, no number is given. Where a structure was tested more than once in an assay, its records may differ in their call. The source made the active and inactive calls. The call rests on the fitted dose curve; in most records, active means well fitted inhibition curve with a large enough effect; inconclusive means small, poorly fitted or top-dose-only effect; inactive means no such curve, though single readings can be large or run the other way.
Target: M-phase phosphoprotein 8 (Homo sapiens) (UniProt Q99549)
Sequence (Q99549 whole entry, looked up): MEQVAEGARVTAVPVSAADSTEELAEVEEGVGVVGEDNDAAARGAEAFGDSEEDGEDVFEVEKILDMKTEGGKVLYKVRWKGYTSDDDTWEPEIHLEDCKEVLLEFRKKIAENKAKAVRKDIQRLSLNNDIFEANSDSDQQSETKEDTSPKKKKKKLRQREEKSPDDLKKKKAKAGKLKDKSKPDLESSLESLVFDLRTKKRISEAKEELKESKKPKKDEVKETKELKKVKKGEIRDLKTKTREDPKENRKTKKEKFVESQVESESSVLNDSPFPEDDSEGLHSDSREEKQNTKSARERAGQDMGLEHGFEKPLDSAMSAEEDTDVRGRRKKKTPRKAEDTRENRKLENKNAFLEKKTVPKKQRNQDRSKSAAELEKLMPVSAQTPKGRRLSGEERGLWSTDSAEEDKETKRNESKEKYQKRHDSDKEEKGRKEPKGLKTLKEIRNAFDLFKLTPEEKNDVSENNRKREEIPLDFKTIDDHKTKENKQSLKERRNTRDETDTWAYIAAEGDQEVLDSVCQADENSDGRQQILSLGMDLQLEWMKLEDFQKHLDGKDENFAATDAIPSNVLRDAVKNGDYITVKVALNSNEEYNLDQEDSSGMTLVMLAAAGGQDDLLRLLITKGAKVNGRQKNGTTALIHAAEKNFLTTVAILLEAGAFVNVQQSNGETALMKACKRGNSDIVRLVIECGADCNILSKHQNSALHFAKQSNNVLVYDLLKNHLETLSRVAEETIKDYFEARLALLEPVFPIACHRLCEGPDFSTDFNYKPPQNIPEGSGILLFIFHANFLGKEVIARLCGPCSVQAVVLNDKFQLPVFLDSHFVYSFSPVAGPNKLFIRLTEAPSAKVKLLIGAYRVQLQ
Assay: qHTS Validation Assay for Inhibitors for MPP8 Chromodomain Interactions with Methylated Histone Tails (AID 488949); further: nearly all actives have a fitted effect of over 55% in size
Details: AlphaScreen MPP8 binding to H3K9me3 peptide; series mostly up to 57.1 µM
Text: As our understanding of epigenetics expands, it is becoming clear that players in this field are potential targets for drug development. This area of epigenetic therapy has established applications for the treatment of cancer and neurological diseases. We have been involved in this field for a number of years and have performed high-throughput screens to identify the first small molecule inhibitors of protein methyltransferases. These methyltransferases target multiple substrates, and thus regulate many arms of an epigenetic pathway. The methylation of different substrates often generates docking sites for effector proteins that harbor binding domains (chromo, tudor, PHD, MBT and ANK repeats). It has been proposed that the binding sites generated for different proteins by these post-translational modifcations mediate downstream effects on chromatin. Consistent with this theory, di- and tri-methylation of histone H3K9 facilitates the binding of heterochromatin protein HP1. The HP1 protein harbors a chromodomain that is responsible for the methyl-dependent interaction between HP1 and lysine 9 of histone H3. HP1 was first described in flies as a heterochromatin associated protein that can regulate gene silencing. It harbors a chromodomain that binds H3K9me3. In addition, it harbors a chromoshadow domain that interacts with a large number of proteins that are involved in heterochromatin formation and gene repression. There are three highly related HP1 isoforms. All three variants are associated with pericentric heterochromatin and it is not clear whether they have specific or redundant functions. MPP8 is also involved in the repression of gene in euchromatic regions (unpublished data) and like HP1 its chromodomain binds H3K9me3. MPP8 harbors an ankyrin repeat region that is likely involved in binding and recruiting interacting proteins with transcriptional repressive function, much like the chromoshadow domain of HP1 does. We hypothesize that by inhibiting specific protein-protein interactions we will be able to develop compounds that block a single arm of an epigenetic pathway. The specificity attained by blocking a single protein-protein interaction will be far greater than that attained by blocking the enzyme that regulates one of many interactions. Low-affinity protein-protein interactions (Kd in the single- to double-digit micromolar range) such as those discussed here have been very difficult to assay by traditional techniques such as fluorescence polarization or fluorescence resonance energy transfer. We have developed a sensitive chemiluminescence-based assay (Quinn, et al. 2009), which serves as the starting point for this project. The following is a validation assay to identify lead compounds that can block methyl-dependent protein-protein interactions (specifically MPP8), which can be used as probes to analyze these methyl-driven interactions and perhaps even developed into targeted epigenetic therapies. Assay Provider: Mark T. Bedford, MD Anderson Screening Center PI: Austin, C.P. Screening Center: NIH Chemical Genomics Center [NCGC]
To each well, 2 uL of MPP8 protein (final 50 nM) and 1 uL biotinylated histone peptide trimethylated at Lys9 [b-H3(1-18)K9me3] (final 50 nM) was added in 1x PBS buffer, pH 7.4, containing 0.01% Tween-20 using a nanoliter dispenser. Formation of a protein-peptide complex proceeded at room temperature for 30 min. A Kalypsys pin-tool was employed to transfer 23 nL of library compound solution in DMSO to each well. Aurintricarboxylic acid (ATA) was used as an intraplate control with a 12-point titration in duplicate. Following a 30 min incubation of the protein-peptide complex with compounds at room temperature, a mixture of 40 ug/mL each streptavidin-coated donor and nickel chelate acceptor AlphaScreen beads (final 10 ug/mL) was added in a 1 uL dispense for a final volume of 4 uL. Plates were incubated protected from the light for 30 min at room temperature. […]
Potency means the concentration at half of the fitted maximal effect.

Structure (SMILES)	Potency
C[C@](Cc1ccc(O)c(O)c1)(NN)C(=O)O	inactive
O=c1[nH]c2cc(Cl)ccc2c(O)c1-c1ccc(Oc2ccccc2)cc1	inactive
CCCCS(=N)(=O)CC[C@H](N)C(=O)O (stereo not given in full)	inactive
Nc1ccc(-c2nc3ccc(-c4nc5ccc(N)cc5[nH]4)cc3[nH]2)cc1	44.7 µM (active) and 26.7 µM (active)
Cn1cc(C(=O)OCC2CCN(CCNS(C)(=O)=O)CC2)c2ccccc21	inactive
NCC(O)(CS(=O)(=O)O)c1ccc(Cl)cc1 (stereo not given)	inactive
N=C(N)SCCc1cnc[nH]1	inactive
CN[C@H](CC(=O)O)C(=O)O	inactive
CCCCC[C@H](CC(=O)NO)C(=O)N[C@H](C(=O)N1CCC[C@H]1CO)C(C)C	inactive
CN(CC[C@@H](Oc1ccc(C(F)(F)F)cc1)c1ccccc1)CC(=O)O	inactive
O=C(O)Cc1c[nH]c2ccc(O)cc12	inactive
CCC(=O)N1CCN(C(=O)c2ccccc2)CC1	inactive
Oc1ccc(Cn2cc[nH]c2=S)cc1	inactive
CN1C2CCC1CC(OC(c1ccccc1)c1ccccc1)C2 (stereo not given)	inactive
N=S(=O)(O)Cc1noc2ccccc12	inactive
CSc1nc(N)c2ncn([C@@H]3O[C@H](COP(=O)(O)OP(=O)(O)O)C(O)[C@H]3O)c2n1 (stereo not given in full)	inactive
O=C(O)c1cc2cc(F)ccc2[nH]1	inactive
Cc1cc2c(cc1Cl)N(C(=O)Nc1ccnc3ccccc13)CC2	inactive
COc1ccccc1N1CCN(CCN(C(=O)c2ccc(F)cc2)c2ccccn2)CC1	inactive
O=S(=O)(c1cccc2c(Cl)cccc12)N1CCCNCC1	inactive

Structure (SMILES)	Potency
C=C1C[C@@]23CC[C@H]4[C@@](C)(CCC[C@@]4(C)C(=O)O)[C@@H]2CC[C@]1(O)C3	inactive
OC[C@H]1NC[C@@H](O)[C@@H]1O	inactive
O=C(O)CCC(=O)N1CCCC1C(=O)O (stereo not given)	inactive
Oc1ccc(/C=C/c2ccc(/C=C/c3ccc(O)cc3)c(Br)c2)cc1	inactive
Cn1c(=O)c2[nH]c(-c3ccc(S(=O)(=O)O)cc3)nc2n(C)c1=O	inactive
O[Si](CCCN1CCCCC1)(c1ccc(F)cc1)C1CCCCC1 (stereo not given)	inactive
CCCCCCCCCCCCCCC[C@H](O)[C@H](N)CO	inactive
CCN(CC)CCCCCCCCOC(=O)c1cc(OC)c(OC)c(OC)c1	inactive
NC(=O)c1ccccc1	inactive
C[C@H]1CC2C3CCC4=CC(=O)C=C[C@]4(C)[C@@]3(Cl)[C@@H](O)C[C@]2(C)[C@@]1(O)C(=O)CO (stereo not given in full)	inactive
NCCCNCCCCNCCCN	inactive
NC(Cc1cccc(-c2ccccc2CP(=O)(O)O)c1)C(=O)O (stereo not given)	inactive
Nc1ccc(-c2ccc3ccccc3n2)cc1	inactive
NC(=O)CNCCC(c1ccccc1)c1ccccc1	inactive
OC[C@H]1O[C@H](n2cnc3c(N[C@H]4CCC[C@@H]4O)ncnc32)[C@H](O)[C@@H]1O	inactive
O=c1cc(-c2ccccc2)[nH]c2nc(Cl)ccc12	inactive
CC(=O)NCCc1c[nH]c2ccc(O)cc12	inactive
CSC(=N)N	inactive
O=C1C2C=CC=CC2=NC(=S)N1CCN1CCC(=C(c2ccc(F)cc2)c2ccc(F)cc2)CC1 (stereo not given)	50.1 µM (active) and inactive
CC[n+]1c(/C=C/C=C2/N(C)c3ccccc3C2(C)C)sc2ccccc21	15 µM (active)
